Source: PubChem BioAssay (National Center for Advancing Translational Sciences (NCATS))
Rows were chosen to be rich in hits. Some 18% of all compounds tested hit in one or more screens of this group.
TGFb inhibitor = qHTS for Inhibitors of TGF-b | HepG2 CAGA-GFP TGF-b/SMAD3 reporter, GFP fluorescence, 18 h; TGF-beta stimulated, 500 pg/mL final | Potency, µM (highest dose often 46.1 µM), for the others: at the top dose activity, negative = inhibition, usual class: inhibitors | hit rate 1.2% among 410,000 | AID 588855, 2011; further: potency means the concentration at half of the fitted maximal effect; on the % scale 0 is the no-effect control and ±100 the full control effect; nearly all actives have a fitted effect of over 65% in size
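Per well, imaged GFP fluorescence of HEPG2 CAGA-GFP cells gives the signal; cells get compound, then TGF-beta (500 pg/mL final), 18 h at 37 degrees C; %Activity versus -TGF-beta and +DMSO controls.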
TDP1 cell CPT = qHTS for Inhibitors of human tyrosyl-DNA phosphodiesterase 1 (TDP1): qHTS in cells in presence of CPT; chicken DT40 Tdp1-/-;hTDP1 cells + 20 nM CPT, ATP luminescence, 48 h; Potency, µM (highest dose often 46.2 µM), without a hit: at the highest dose activity change, negative = growth inhibition, usual class: inhibitors; hit rate 12% among 420,000; further: potency means the concentration at half of the fitted maximal effect; on the % scale 0 is the no-effect control and ±100 the full control effect; nearly all actives have a fitted effect of over 55% in size
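Chicken DT40 Tdp1-/- cells complemented with human TDP1, 400 cells/well, exposed to compounds plus 20 nM camptothecin for at least 48 h at 37 C; viability read as ATP content by CellTiter-Glo luminescence.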
TDP1 inh = qHTS Assay for Inhibitors of Tyrosyl-DNA Phosphodiesterase (TDP1). Tyrosyl-DNA phosphodiesterase 1 (Homo sapiens), Q9NUW8. recombinant TDP1, AlphaScreen DNA substrate cleavage. Potency, µM (doses to about 130 µM), for inactives: top-dose activity change, negative = inhibition, actives largely listed as inhibitors. hit rate 0.28% among 350,000. AID 485290, 2010; further: potency means the concentration at half of the fitted maximal effect; on the % scale 0 is the no-effect control and ±100 the full control effect; nearly all actives have a fitted effect of over 40% in size
Target sequence (Q9NUW8 whole entry, looked up): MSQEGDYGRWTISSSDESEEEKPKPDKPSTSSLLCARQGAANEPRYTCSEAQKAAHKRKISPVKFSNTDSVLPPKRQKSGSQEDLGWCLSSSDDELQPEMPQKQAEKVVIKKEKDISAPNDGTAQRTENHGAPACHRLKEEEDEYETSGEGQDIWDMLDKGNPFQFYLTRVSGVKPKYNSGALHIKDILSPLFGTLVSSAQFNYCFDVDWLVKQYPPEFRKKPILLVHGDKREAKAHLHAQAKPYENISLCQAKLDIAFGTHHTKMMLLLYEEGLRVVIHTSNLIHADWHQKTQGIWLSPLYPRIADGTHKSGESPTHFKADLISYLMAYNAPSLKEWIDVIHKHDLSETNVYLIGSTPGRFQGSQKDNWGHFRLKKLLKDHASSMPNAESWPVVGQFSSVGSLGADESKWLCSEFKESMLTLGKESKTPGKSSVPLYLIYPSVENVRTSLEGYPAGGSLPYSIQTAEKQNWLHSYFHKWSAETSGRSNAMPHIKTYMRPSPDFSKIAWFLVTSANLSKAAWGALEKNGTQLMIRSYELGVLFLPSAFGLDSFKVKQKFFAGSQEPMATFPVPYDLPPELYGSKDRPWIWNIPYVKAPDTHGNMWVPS
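Enzyme-compound mixtures sat 15 min at room temperature, followed by a 5 min reaction with 15 nM final substrate and 10 min with AlphaScreen beads. Recombinant human Tdp1 was used at 1 nM final.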
IL-1B inflam inh = qHTS for Inhibitors of Inflammasome Signaling: IL-1-beta AlphaLISA Primary Screen; THP-1 LPS/ATP IL-1B secretion, AlphaLISA, 16 h; stronger effect = lower value; activity change, % at 57.5 µM; hit rate 4.7% among 360,000; AID 743279, 2014; in the data active means activity change below about -50%; inconclusive means mostly about -30% to -49%; further: on the % scale 0 is the no-effect control and ±100 the full control effect
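THP-1 cells pretreated 1 hr with compounds (up to 57.5 uM final), then stimulated with LPS (250 ng/mL final) plus ATP (1.25 mM final); secreted IL-1B measured by AlphaLISA after 16 hr, decreased signal indicating inhibition.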
HepG2 tox = qHTS for Inhibitors of TGF-b: Cytotox Counterscreen; hit rate 0.76% among 410,000; Potency, µM (highest dose often 46.1 µM), inactives show top-dose activity change, negative = cytotoxicity, usual class: cytotoxic; HepG2 CAGA-GFP viability, ATP luminescence, 18 h; further: potency means the concentration at half of the fitted maximal effect
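CellTiter-Glo luminescence gave cytotoxicity after 18 hours at 37 degrees C. The cells were HepG2 CAGA-GFP in 1% FBS DMEM, stimulated with 500 pg/mL TGF-beta after compound addition. %Activity was normalised to no-cell wells (complete cell-killing) and DMSO (no toxicity), and curves were fitted and classified.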
TDP1 cell noCPT = qHTS for Inhibitors of human tyrosyl-DNA phosphodiesterase 1 (TDP1): qHTS in cells in absence of CPT | DT40 Tdp1-/- hTDP1 cells, no CPT, ATP luminescence, 48 h | Potency, µM (top dose mostly 46.2 µM), without a hit: top-dose activity change, negative = growth inhibition, most hits filed as inhibitors | hit rate 15% among 420,000; further: potency means the concentration at half of the fitted maximal effect; on the % scale 0 is the no-effect control and ±100 the full control effect; nearly all actives have a fitted effect of over 55% in size
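Growth kinetics read by CellTiter-Glo luminescence after ≥48 hr at 37 °C. Cells: DT40 Tdp1-/- stably carrying human TDP1, 400 per well, compound exposure in the absence of CPT (DMSO vehicle).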
An asterisk follows results filed as active; ? = inconclusive; / = no result given; [ ] = another dose, or the depositor's remark. Unless noted, the call rests on the fitted dose curve; in most records, active means well fitted curve in the direction sought with a large enough effect; inconclusive means small, poorly fitted or top-dose-only effect, or another doubt; inactive means no such curve, though single readings can be large; an effect the other way counts as inactive or inconclusive.

SMILES	TGFb inhibitor	TDP1 cell CPT	TDP1 inh	IL-1B inflam inh	HepG2 tox	TDP1 cell noCPT
CC(C)(C)n1nnnc1C(c1ccc(Cl)cc1)N(Cc1cccnc1)Cc1ccco1 (stereo not drawn)	?	18µM*	10%	-24	-69%	-25%
O=C(COc1ccc(C(=O)c2ccccc2)cc1)NCC1CCCCC1	?	16µM*	0%	-15	5%	16µM*
O=C1c2cccc(OCc3ccc(F)cc3)c2CCN1Cc1ccccc1	18µM*	?	4%	-57*	-36%	?
CCc1nc(N2CCCCC2C)c2oc3ccccc3c2n1 (stereo not drawn)	-14%	29µM*	-3%	26	-57%	26µM*
COc1ccc(CC(=O)NCc2ccccc2)cc1	-16%	2.6µM*	/	28	-24%	2.9µM*
FC(F)(F)c1ccccc1-c1nccc(NCc2ccccc2)n1	/	?	-4%[56.1 µM]	/	/	?
Cc1ccc([C@H]2C[C@@H](n3cc(C4CC4)nn3)[C@H](O)CN2CC2CCCCC2)cc1	?	?	/	-11	-114%	?
COc1ccccc1CNC(=O)CSc1nc(-c2ccccc2)cn1N	-11%	?	10%	0	-16%	-17%
CC(=O)N1c2ccc(S(=O)(=O)NCCC(=O)Nc3ccc(C)cc3Br)cc2CC1C (stereo not drawn)	-29%	12µM*	5%	/	-22%	9.2µM*
Cc1ccccc1-n1sc2cc(F)ccc2c1=O	?	1.8µM*	10%	-105*	-40%	2.6µM*
CCOc1ccccc1NC(=O)CN1CCc2ccccc2C1	-33%	?	1%	-19	-2%	?
OB(O)c1ccc(B(O)O)cc1	14%	3%	10%	/	-5%	-6%
CN(Cc1ccccc1)c1cc(Cl)nc(N)n1	3%	?	5%	-19	-10%	-15%
COc1ccccc1N1CCN(C(=O)c2oc3ccc(Br)cc3c2C)CC1	-16%	2.9µM*	3%	23	-2%	7.3µM*
COc1ccccc1NC(=O)CSc1nnc(C2CCCCC2)n1-c1ccccc1	2%	21µM*	/	-24	1%	12µM*
Cc1cc(C(=O)NCCc2ccc(Cl)cc2)c2c(C)nn(-c3cccc(F)c3)c2n1	15%	-28%	5%	/	-1%	-21%
CCc1nc(Nc2ccc3c(c2)OCO3)c2oc3ccccc3c2n1	-29%	21µM*	3%	?	-26%	12µM*
Cn1ccnc1C(=O)c1cc(SCC(=O)NCc2ccccc2)nc2ccccc12	-3%	6.5µM*	3%	65	4%	5.2µM*
CC(C)(O)C(=O)NN(Cc1ccccc1)c1ccccc1	-13%	-6%	1%	40	16%	4%
COc1ccc(NC(=O)C(OC(=O)CNC(=O)c2ccccc2)c2ccccc2)c(C)c1 (stereo not drawn)	/	/	0%	/	/	/
O=C(NCc1ccccc1)C1CCCN(c2ncnc3c2nc2n3CCCCC2)C1 (stereo not drawn)	-11%	?	2%	-15	-10%	21µM*
Cn1c(CC(=O)Nc2ccccc2F)nnc1SCC(=O)Nc1ccccc1Br	-1%	-26%	/	9	11µM*	-8%
O=C(c1ccccc1F)N1CCCC(C(=O)N2CCc3ccccc3C2)C1 (stereo not drawn)	0%	-2%	5%	11	-19%	-2%
